# The supplement of paper PMC9135407
# Several values for one entry are separate records, joined by “and”; a condition that tells them apart may be missing. Equal values may be shown once. Where a name gives a salt, the structure may show the parent alone. Screen size: about 5,800 compounds; about 620 (11%) showed activity. The entries come from a sample that favours actives as a whole. Unmarked numbers belong to inactive results.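 Rule for the calls: active = score above a cut-off or among the top three wells of a plate; in these data no inactive exceeds 0.85.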
# Tested on: primary human hepatic stellate cells (donor 1)
# Assay: scaled lipid accumulation score (0 = DMSO-like, 1 = nortriptyline-like); higher = stronger HSC inactivation (lipid re-accumulation), active = hit call of the paper
# Settings: 48 h
# [1] = library stock concentration: 400 uM
# [2] = library stock concentration: 2 mM
# [3] = library stock concentration: 3.33 mM
# [4] = library stock concentration: 10 mM
# [5] = library stock concentration: 80 uM
# [6] = library stock concentration: 1 mM
smiles,measurement,setting,value
S=C(NCc1ccc2c(c1)OCO2)N1CCN(c2ncnc3c2oc2ccccc23)CC1 [Amuvatinib  (MP-470) (0.4 mM)],scaled lipid accumulation score,[1],0.042
S=C(NCc1ccc2c(c1)OCO2)N1CCN(c2ncnc3c2oc2ccccc23)CC1 [Amuvatinib  (MP-470) (2 mM)],scaled lipid accumulation score,[2],0.074
S=C(NCc1ccc2c(c1)OCO2)N1CCN(c2ncnc3c2oc2ccccc23)CC1 [Amuvatinib (MP-470)],scaled lipid accumulation score,[3],0.006
same,scaled lipid accumulation score,[4],≤ 0
S=C(NCc1ccc2c(c1)OCO2)N1CCN(c2ncnc3c2oc2ccccc23)CC1,scaled lipid accumulation score,[5],0.069
same,scaled lipid accumulation score,[1],≤ -0.009
same,scaled lipid accumulation score,[2],0.025
same,scaled lipid accumulation score,[4],0.035
S=C(NCc1ccc2c(c1)OCO2)N1CCN(c2ncnc3c2oc2ccccc23)CC1 [Amuvatinib  (MP-470) (10 mM)],scaled lipid accumulation score,[4],0.068
O=C(O)[C@H]1NCCC[C@H]1C(=O)O,scaled lipid accumulation score,[4],≤ 0
C[S+]([O-])c1ccc(-c2nc(-c3ccc(F)cc3)c(-c3ccncc3)[nH]2)cc1 (stereo unspecified),scaled lipid accumulation score,[5],0.004
same,scaled lipid accumulation score,[1],≤ -0.009 and ≤ -0.005
same,scaled lipid accumulation score,[6],≤ 0
same,scaled lipid accumulation score,[2],0.017 and ≤ -0.005
same,scaled lipid accumulation score,[3],≤ 0
same,scaled lipid accumulation score,library stock concentration: 13.2 mM,≤ -0.012
CCCCCC=CC=CC(O)CCCCCCCC(=O)OCC(COC(=O)CCCCCCCC=CC=CC(O)CCCCC)OC(=O)CCCCCCCC=CC=CC(O)CCCCC (stereo unspecified) [Hydroxy Linoleins],scaled lipid accumulation score,[6],0.061
N#CCNC(=O)c1ccc(-c2ccnc(Nc3ccc(N4CCOCC4)cc3)n2)cc1 [listing 1 of 2 here],scaled lipid accumulation score,[5],≤ -0.009
same,scaled lipid accumulation score,[1],0.038
same,scaled lipid accumulation score,[2],≤ -0.009
same,scaled lipid accumulation score,[4],0.768
O=C(Nc1ccc(-c2ccnc(Nc3ccc(N4CCOCC4)cc3)n2)cc1)[C@@H]1CCCN1,scaled lipid accumulation score,[4],1.06 (active)
c1ccc2c(Oc3nc(Nc4ccc(N5CCOCC5)cc4)c4ncn(C5CCCCC5)c4n3)cccc2c1 [Purmorphamine],scaled lipid accumulation score,[6],≤ 0
same,scaled lipid accumulation score,[3],≤ 0
same,scaled lipid accumulation score,[4],0.032
N#CCNC(=O)c1ccc(-c2ccnc(Nc3ccc(N4CCOCC4)cc3)n2)cc1 [Momelotinib (CYT387) (0.4 mM)],scaled lipid accumulation score,[1],≤ -0.005
N#CCNC(=O)c1ccc(-c2ccnc(Nc3ccc(N4CCOCC4)cc3)n2)cc1 [listing 2 of 2 here],scaled lipid accumulation score,[3],1.05 (active)
same,scaled lipid accumulation score,[4],0.922 (active)
O=C(Nc1ccc(-c2ccnc(Nc3ccc(N4CCOCC4)cc3)n2)cc1)C1CCCN1 (stereo unspecified),scaled lipid accumulation score,[5],≤ 0
same,scaled lipid accumulation score,[1],0.007
same,scaled lipid accumulation score,[2],0.036
same,scaled lipid accumulation score,[3],0.063
same,scaled lipid accumulation score,[4],0.662
N#CCNC(=O)c1ccc(-c2ccnc(Nc3ccc(N4CCOCC4)cc3)n2)cc1 [Momelotinib (CYT387) (2 mM)],scaled lipid accumulation score,[2],0.858 (active)
N#CCNC(=O)c1ccc(-c2ccnc(Nc3ccc(N4CCOCC4)cc3)n2)cc1 [Momelotinib (CYT387) (10 mM)],scaled lipid accumulation score,[4],0.945 (active)
CC1=C(/C=C/C(=C/C=C/C(C)=C/C(=O)O)c2ccc(C)cc2)C(C)(C)CCC1,scaled lipid accumulation score,[4],≤ -0.001
CCCCCC=CCC=CCC=CCCCCCCC(=O)OC [Dihomo-.gamma.-Linolenic Acid methyl ester],scaled lipid accumulation score,[6],0.037
CC(C)CC(N)=O [Isovaleramide],scaled lipid accumulation score,[3],≤ 0
same,scaled lipid accumulation score,[4],≤ -0.001
CC(C)CC(N)=O,scaled lipid accumulation score,[4],0.291
Cc1ncc2ccccc2c1C#N [4-Cyano-3-methylisoquinoline],scaled lipid accumulation score,[3],≤ 0
"CC(=O)NC1[C@@H](O)OC(CO)[C@@H](O)[C@H]1O[C@H](C)C(=O)O (stereo in doubt) [Muramic acid, N-acetyl]",scaled lipid accumulation score,,≤ 0
CCC(=O)Oc1ccc2c(c1)CC[C@@H]1[C@@H]2CC[C@]2(C)[C@@H](OC(=O)CC)CC[C@@H]12,scaled lipid accumulation score,[4],≤ 0
Brc1c(Br)c(Br)c2n[nH]nc2c1Br [Casein Kinase II Inhibitor I],scaled lipid accumulation score,[3],≤ 0
CCCCOc1cc(C(=O)OCCN(CC)CC)ccc1N [Oxybuprocaine HCl],scaled lipid accumulation score,[3],≤ 0
same,scaled lipid accumulation score,[4],0.338
CCCCOc1cc(C(=O)OCCN(CC)CC)ccc1N [Benoxinate hydrochloride],scaled lipid accumulation score,,0.276
CCCOc1ccc(C(=O)OCCN(CC)CC)cc1N [Proparacaine HCl],scaled lipid accumulation score,[3],≤ 0
same,scaled lipid accumulation score,[4],≤ 0
CCN(CC)CCCCCCCCOC(=O)c1cc(OC)c(OC)c(OC)c1.Cl [TMB-8 hydrochloride],scaled lipid accumulation score,[4],1.03 (active)
CCN(CC)CCCCCCCCOC(=O)c1cc(OC)c(OC)c(OC)c1,scaled lipid accumulation score,library stock concentration: 12.6 mM,1.02 (active)
"CCN(CC)CCOC(=O)c1cc(Cl)c(N)cc1OC [SDZ-205,557 hydrochloride]",scaled lipid accumulation score,[4],0.051
CCN(CC)CCOC(=O)c1cc(Cl)c(N)cc1OC [SDZ 205-557 hydrochloride],scaled lipid accumulation score,[4],0.003
CCN(CCCCOC(=O)c1ccc(OC)c(OC)c1)C(C)Cc1ccc(OC)cc1 (stereo unspecified) [Mebeverine hydrochloride],scaled lipid accumulation score,,0.362
same,scaled lipid accumulation score,[4],≤ 0
CCCOc1ccc(C(=O)OCCN(CC)CC)cc1N [Proxymetacaine],scaled lipid accumulation score,[4],0.166
CCCOc1ccc(C(=O)OCCN(CC)CC)cc1N [Proparacaine hydrochloride],scaled lipid accumulation score,,≤ 0
same,scaled lipid accumulation score,library stock concentration: 6 mM,≤ 0
COc1ccc2cc(C(C#N)OC(=O)CC3OC3c3ccccc3)ccc2c1 (stereo unspecified),scaled lipid accumulation score,[6],0.017
C[N+](C)(C)[C@@H](Cc1c[nH]c(=S)[nH]1)C(=O)[O-] [Ergothioneine],scaled lipid accumulation score,library stock concentration: 8.7 mM,≤ -0.006
CC(=O)Nc1ccc(NC(=S)NC(=O)c2ccc(C(C)(C)C)cc2)cc1 [Tenovin-1],scaled lipid accumulation score,[6],≤ 0
CN(C)CCCCC(=O)Nc1ccc(NC(=S)NC(=O)c2ccc(C(C)(C)C)cc2)cc1 [Tenovin-6] [listing 1 of 2 here],scaled lipid accumulation score,[3],1.18 (active)
CN(C)CCCCC(=O)Nc1ccc(NC(=S)NC(=O)c2ccc(C(C)(C)C)cc2)cc1 [Tenovin-6] [listing 2 of 2 here],scaled lipid accumulation score,[6],0.143
same,scaled lipid accumulation score,[4],0.405
"O=C(O)C=Cc1cc(Br)c(Br)c(Br)c1Br [Casein Kinase II Inhibitor III, TBCA]",scaled lipid accumulation score,[3],≤ 0
Cc1cccc(-c2[nH]c(CNc3ccccc3F)nc2-c2ccc3ncnn3c2)n1,scaled lipid accumulation score,[5],≤ -0.001
same,scaled lipid accumulation score,[1],≤ -0.001
same,scaled lipid accumulation score,[2],≤ -0.001
same,scaled lipid accumulation score,[4],≤ -0.001
CCCCCCCCCCCCCCCCOC[C@@H](O)COP(=O)(O)O [1-Hexadecyl Lysophosphatidic Acid],scaled lipid accumulation score,[6],≤ 0
Cc1nc(N=Nc2ccc(C(=O)O)cc2)c(COP(=O)(O)O)c(C=O)c1O,scaled lipid accumulation score,[4],0.139
CCCCCCCCCCCCCCCCCC(=O)NCCS(=O)(=O)O [N-Stearoyl Taurine],scaled lipid accumulation score,[6],0.008
CNC(=O)c1ccc(C)c(-n2c(C)cc(OCc3ccc(F)cc3F)c(Br)c2=O)c1,scaled lipid accumulation score,[5],0.057
same,scaled lipid accumulation score,[1],0.038
same,scaled lipid accumulation score,[2],0.056
same,scaled lipid accumulation score,[3],0.014
same,scaled lipid accumulation score,[4],≤ 0 and ≤ -0.001
CCN(CCCOc1ccc2c(Nc3cc(CC(=O)Nc4cccc(F)c4)[nH]n3)ncnc2c1)CCOP(=O)(O)O [Barasertib],scaled lipid accumulation score,[5],0.022
same,scaled lipid accumulation score,[1],≤ -0.001
same,scaled lipid accumulation score,[2],0.115
same,scaled lipid accumulation score,[4],0.242
"CCC=CCC=CCC=CCCCCCCCCCC(=O)O [11(Z),14(Z),17(Z)-Eicosatrienoic Acid]",scaled lipid accumulation score,[6],≤ 0
O=S(=O)(c1ccccc1)c1cnc2c(N3CCNCC3)cccc2c1 [listing 1 of 2 here],scaled lipid accumulation score,[3],0.285
O=S(=O)(c1ccccc1)c1cnc2c(N3CCNCC3)cccc2c1 [listing 2 of 2 here],scaled lipid accumulation score,[4],0.994 (active)
Cc1ccc(Sc2ccccc2N2CCNCC2)c(C)c1,scaled lipid accumulation score,[3],0.769
same,scaled lipid accumulation score,[4],0.102
CCCCCCC[C@H](O)/C=C/[C@@H]1[C@@H](C/C=C\CCCC(=O)O)[C@@H](O)C[C@H]1O [20-ethyl Prostaglandin F2.alpha.],scaled lipid accumulation score,[6],≤ 0
NC(=O)Nc1cc(-c2cccc(F)c2)sc1C(=O)N[C@H]1CCCNC1 [listing 1 of 2 here],scaled lipid accumulation score,[3],0.879 (active)
NC(=O)Nc1cc(-c2ccccc2)sc1C(N)=O [IKK-2 Inhibitor XI],scaled lipid accumulation score,[3],≤ 0
NC(=O)Nc1cc(-c2cccc(F)c2)sc1C(=O)N[C@H]1CCCNC1 [listing 2 of 2 here],scaled lipid accumulation score,[5],≤ 0
same,scaled lipid accumulation score,[1],0.06 and ≤ -0.005
same,scaled lipid accumulation score,[2],0.23 and 0.444
same,scaled lipid accumulation score,[4],0.559 and 0.276
CNCC(O)c1ccc(O)c(O)c1 (racemic) [(+/-)-Epinephrine hydrochloride],scaled lipid accumulation score,[4],≤ 0
"CCCCC[C@H](O)CC[C@@H]1[C@@H](C/C=C\CCCC(=O)O)[C@@H](O)C[C@H]1O [13,14-dihydro Prostaglandin F2.alpha.]",scaled lipid accumulation score,[6],≤ 0
CCCCC[C@H](O)/C=C/[C@@H]1[C@@H](CCCCCCC(=O)O)[C@@H](O)C[C@H]1O [Prostaglandin F1.alpha.],scaled lipid accumulation score,[6],≤ 0
O=P(O)(O)OC1[C@@H](O)[C@H](O)C(O)[C@H](O)[C@@H]1O (stereo partly drawn) [D-myo-Inositol-3-phosphate (sodium salt)],scaled lipid accumulation score,[6],0.009
Cc1nc(N)sc1-c1ccnc(Nc2ccc(N3CCOCC3)cc2)n1 [listing 1 of 3 here],scaled lipid accumulation score,[1],≤ -0.005
same,scaled lipid accumulation score,[2],≤ -0.005
same,scaled lipid accumulation score,[3],≤ 0
Cc1ncc(-c2ccnc(Nc3ccc(S(C)(=O)=O)cc3)n2)n1C(C)C,scaled lipid accumulation score,[5],0.708
same,scaled lipid accumulation score,[1],0.763
same,scaled lipid accumulation score,[2],0.527
same,scaled lipid accumulation score,[3],0.078
same,scaled lipid accumulation score,[4],0.329 and 0.334
Fc1cc(-c2ccnc(Nc3ccc(-n4cnc(N5CCOCC5)n4)cc3)n2)cc(N2CCOCC2)c1,scaled lipid accumulation score,[5],0.394
same,scaled lipid accumulation score,[1],0.734
same,scaled lipid accumulation score,[2],0.178
same,scaled lipid accumulation score,[4],0.442
Cc1nc(N)sc1-c1ccnc(Nc2ccc(N3CCOCC3)cc2)n1 [listing 2 of 3 here],scaled lipid accumulation score,[4],1.02 (active)
Cc1nc(N)sc1-c1ccnc(Nc2ccc(N3CCOCC3)cc2)n1 [listing 3 of 3 here],scaled lipid accumulation score,[4],1.07 (active)
